Results on five compounds are retold here after PubChem BioAssay.

Calls of active or inactive are those of the source.

A short description of test [1]: small molecules captured by biotinylated probe aFSTL3 – biochemical, small-molecule microarray, fluorescence 635/667, stem cell growth factor project, primary screen (AID 1064).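 Further: measures binding of the biotinylated anti-FSTL3 antibody to printed compounds.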 The settings on record: higher = more signal.
Test [2] in a line: binders from COS7 lysate, DM2A8 probe, primary screen, torsin A project, cell lysate, small-molecule microarray, fluorescence 635/667 (AID 1065). To be noted: higher = more signal, COS7 lysate expressing mutant human TOR1A.
A short description of test [3]: small molecules captured by biotinylated probe aFGF2 – biochemical, small-molecule microarray, fluorescence 635/667, stem cell growth factor project, primary screen (AID 1067).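 Further: measures binding of biotinylated aFGF2 protein to printed compounds on slides; z-score merges feature fluorescence and signal-to-noise across triplicate slides.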 The settings on record: higher = more signal.
The nature of test [4]: small molecules captured by biotinylated probe aFGF10 – biochemical, small-molecule microarray, fluorescence 635/667, stem cell growth factor project, primary screen (AID 1071).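 Further: score merges 667 nm spot intensity and signal to noise from triplicate slides.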 The settings on record: higher = more signal.
Test [5] concerns the target Neurogenic locus notch homolog protein 2 (Homo sapiens) (UniProt Q04721). The experiment in a line: small molecules binding Notch2 protein – biochemical, small-molecule microarray, 635 nm fluorescence, stem cell growth factors, primary screen (AID 1073). The settings on record: higher = more signal.
Test [6] deals with Pro-neuregulin-1, membrane-bound isoform (Homo sapiens) (UniProt Q02297). The experiment in a line: small molecules binding neuregulin-1 protein – biochemical, small-molecule microarray, fluorescence 635/667, psychiatric disease protein project, primary screen (AID 1075).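 Further: score combines 667 nm spot fluorescence with signal to noise.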 To be noted: NRG1 binding, 635 nm fluorescence, higher = more signal.
The test system of test [7] is Neuregulin-1 EGF-like domain. The experiment in a line: small molecules binding NRG1 EGF domain – biochemical, small-molecule microarray, 635 nm fluorescence, primary screen (AID 1081).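 Further: binding of the protein to compounds printed on small-molecule microarray slides.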 To be noted: higher = more signal.
Test [8] in a line: FRG1 expression reporter modulators in myotubes – cell-based, C2C12 myotubes, firefly/Renilla luciferase, luminescence, FRG1 inhibition for FSHD, primary screen (AID 1084). To be noted: FRG1 promoter luciferase, higher = more signal, called active from +8 up or from −8 down.
The nature of test [9]: small molecules captured by biotinylated probe aFST – biochemical, small-molecule microarray, fluorescence 635/667, stem cell growth factor project, primary screen (AID 1086).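 Further: score merges 667 nm fluorescence with signal-to-noise of each printed compound spot.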 The settings on record: higher = more signal.
Test [10] can be described thus: binders of probe aHhip on microarray, primary screen, stem cell growth factor project, biochemical, small-molecule microarray, fluorescence 635/667 (AID 1087).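 Further: score merges spot fluorescence at 667nm with spot signal to noise ratio.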 The settings on record: higher = more signal.
The test system of test [11] is PRMT1 (protein arginine N-methyltransferase 1). Kind of test: small molecules binding arginine methyltransferase PRMT1 – biochemical, small-molecule microarray, 635 nm fluorescence, primary screen (AID 1088).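 Further: binding of Prmt1 protein to compounds spotted on small-molecule microarray slides.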 The settings on record: higher = more signal.
A short description of test [12]: growth effects on S. cerevisiae YJM789 – YJM789 clinical isolate, OD600, 24 h, basal, primary screen (AID 1089).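 Further: growth of clinical yeast isolate S. cerevisiae YJM 789 seeded 1000 cells per well; test concentration not given here.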 The settings on record: higher = more signal, called active from +8 up or from −8 down.
Test [13] in a line: S. pombe growth modifiers, basal conditions – strain 972, OD600, 24 h, no modulator, primary screen (AID 1090).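 Further: basal condition with compound alone and no growth modifier present; test concentration not given here.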 To be noted: S. pombe 972 growth, higher = more signal, called active from +8 up or from −8 down.
Test [14] can be described thus: budding yeast growth modifiers under rapamycin – strain BY4716, OD600, 96 h, primary screen (AID 1091). Further: test concentration not given here. The settings on record: S. cerevisiae BY4716 + rapamycin, higher = more signal, called active from +8 up or from −8 down.
Test [15] has as its target Torsin-1A-interacting protein 2 (Homo sapiens) (UniProt Q8NFQ8). Kind of test: small molecules binding lysate-expressed LULL1 – cell lysate, human LULL1 lysate, 635/667 nm fluorescence, primary screen (AID 1092).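 Further: probe is lysate of COS7 cells overexpressing human LULL1; score merges per-feature 667 nm fluorescence with signal-to-noise.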 To be noted: small-molecule microarray, hLULL1 lysate binding, 635 nm fluorescence; higher = more signal.
A short description of test [16]: optical density change of DRC41 E. coli – strain DRC41, OD650, 24 h, E. coli filamentation project, primary screen (AID 1093).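 Further: MC1000 strain lacking acrAB efflux and sulA so SOS filamentation is blocked; test concentration not given here.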 To be noted: E. coli DRC41 growth, higher = more signal, called active from +8 up or from −8 down.
Test [17] is described as follows: probe aLefty2 binding to arrayed compounds – biochemical, biotinylated probe, 635/667 nm fluorescence, primary screen (AID 1094).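 Further: score merges spot fluorescence near 667 nm with spot signal-to-noise ratio.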 The settings on record: small-molecule microarray, higher = more signal.
Test [18] deals with Noggin (protein binding on small-molecule microarray). Kind of test: small molecules binding Noggin protein – biochemical, 635/667 nm fluorescence, primary screen (AID 1095).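 Further: score merges 667 nm feature fluorescence with signal to noise over triplicate slides.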 The settings on record: 635 nm fluorescence, higher = more signal.
The target in test [19] is Neurogenic locus notch homolog protein 3 (Homo sapiens) (UniProt Q9UM47). Kind of test: small molecules binding NOTCH3 protein – biochemical, 635/667 nm fluorescence, primary screen (AID 1096). The settings on record: small-molecule microarray, 635 nm fluorescence, higher = more signal.
Test [20] in a line: probe aEGFR binding to arrayed compounds – biochemical, biotinylated probe, 635/667 nm fluorescence, primary screen (AID 1097).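 Further: probe is a biotinylated anti-EGFR antibody binding compounds printed on slides; score combines fluorescence near 667 nm and signal to noise of each spot.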 The settings on record: small-molecule microarray, higher = more signal.

Chain of Neurogenic locus notch homolog protein 3 (Homo sapiens) (Q9UM47 whole entry, looked up): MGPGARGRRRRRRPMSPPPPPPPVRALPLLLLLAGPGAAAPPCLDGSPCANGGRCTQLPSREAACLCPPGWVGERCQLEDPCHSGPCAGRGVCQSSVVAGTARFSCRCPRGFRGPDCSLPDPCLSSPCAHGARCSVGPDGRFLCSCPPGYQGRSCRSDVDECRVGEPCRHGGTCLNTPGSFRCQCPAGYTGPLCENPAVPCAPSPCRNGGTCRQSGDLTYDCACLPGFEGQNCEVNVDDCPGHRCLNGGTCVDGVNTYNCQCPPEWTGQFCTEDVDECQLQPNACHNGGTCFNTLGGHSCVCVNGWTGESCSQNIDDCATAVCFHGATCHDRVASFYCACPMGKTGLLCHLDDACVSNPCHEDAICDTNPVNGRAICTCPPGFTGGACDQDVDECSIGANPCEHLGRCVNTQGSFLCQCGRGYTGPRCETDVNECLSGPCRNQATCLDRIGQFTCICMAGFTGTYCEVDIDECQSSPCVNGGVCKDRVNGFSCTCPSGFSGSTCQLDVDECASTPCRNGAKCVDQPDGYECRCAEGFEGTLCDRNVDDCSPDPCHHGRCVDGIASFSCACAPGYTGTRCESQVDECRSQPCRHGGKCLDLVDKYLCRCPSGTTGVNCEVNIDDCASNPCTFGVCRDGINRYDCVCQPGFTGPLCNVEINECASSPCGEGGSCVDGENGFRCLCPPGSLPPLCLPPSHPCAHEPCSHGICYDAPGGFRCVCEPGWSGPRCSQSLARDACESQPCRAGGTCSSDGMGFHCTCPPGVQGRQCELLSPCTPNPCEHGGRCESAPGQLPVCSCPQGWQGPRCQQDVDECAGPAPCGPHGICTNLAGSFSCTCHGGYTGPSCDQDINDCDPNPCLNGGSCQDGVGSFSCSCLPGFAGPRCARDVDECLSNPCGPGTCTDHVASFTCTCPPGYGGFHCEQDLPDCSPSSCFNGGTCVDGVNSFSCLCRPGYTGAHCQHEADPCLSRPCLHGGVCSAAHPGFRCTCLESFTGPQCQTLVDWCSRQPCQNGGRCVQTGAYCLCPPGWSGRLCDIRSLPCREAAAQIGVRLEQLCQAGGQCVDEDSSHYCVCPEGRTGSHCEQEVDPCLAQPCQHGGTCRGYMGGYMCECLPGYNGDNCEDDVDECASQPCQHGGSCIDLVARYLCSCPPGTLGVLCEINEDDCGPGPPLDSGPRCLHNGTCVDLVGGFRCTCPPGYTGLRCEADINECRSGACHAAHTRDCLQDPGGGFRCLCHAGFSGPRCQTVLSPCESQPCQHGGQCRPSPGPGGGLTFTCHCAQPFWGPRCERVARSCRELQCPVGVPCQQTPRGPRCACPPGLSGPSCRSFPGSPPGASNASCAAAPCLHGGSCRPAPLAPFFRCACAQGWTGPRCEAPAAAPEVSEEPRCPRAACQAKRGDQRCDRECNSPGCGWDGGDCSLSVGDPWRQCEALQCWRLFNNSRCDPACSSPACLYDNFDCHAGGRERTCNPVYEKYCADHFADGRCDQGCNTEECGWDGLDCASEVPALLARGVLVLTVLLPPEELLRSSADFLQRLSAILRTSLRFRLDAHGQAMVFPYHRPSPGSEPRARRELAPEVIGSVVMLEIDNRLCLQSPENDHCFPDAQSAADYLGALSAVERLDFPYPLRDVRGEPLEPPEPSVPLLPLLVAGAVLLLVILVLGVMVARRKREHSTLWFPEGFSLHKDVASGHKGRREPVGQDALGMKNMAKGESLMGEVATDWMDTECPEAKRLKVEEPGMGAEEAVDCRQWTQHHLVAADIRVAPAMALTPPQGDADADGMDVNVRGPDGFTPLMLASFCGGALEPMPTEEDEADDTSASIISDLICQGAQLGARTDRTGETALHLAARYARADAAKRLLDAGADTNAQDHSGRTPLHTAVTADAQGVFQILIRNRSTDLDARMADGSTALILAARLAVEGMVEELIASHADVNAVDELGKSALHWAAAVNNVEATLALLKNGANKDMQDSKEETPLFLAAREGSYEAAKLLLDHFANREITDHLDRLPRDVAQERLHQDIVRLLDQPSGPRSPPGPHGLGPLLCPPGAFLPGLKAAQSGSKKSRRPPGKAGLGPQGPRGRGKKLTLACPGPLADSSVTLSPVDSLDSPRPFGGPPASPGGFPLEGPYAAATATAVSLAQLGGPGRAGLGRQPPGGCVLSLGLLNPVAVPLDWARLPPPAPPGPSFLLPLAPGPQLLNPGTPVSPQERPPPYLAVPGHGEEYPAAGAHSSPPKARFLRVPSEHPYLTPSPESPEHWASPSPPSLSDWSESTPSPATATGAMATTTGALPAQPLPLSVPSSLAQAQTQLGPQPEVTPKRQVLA
Chain of Pro-neuregulin-1, membrane-bound isoform (Homo sapiens) (Q02297 whole entry, looked up, the tested form may be a part, canonical isoform): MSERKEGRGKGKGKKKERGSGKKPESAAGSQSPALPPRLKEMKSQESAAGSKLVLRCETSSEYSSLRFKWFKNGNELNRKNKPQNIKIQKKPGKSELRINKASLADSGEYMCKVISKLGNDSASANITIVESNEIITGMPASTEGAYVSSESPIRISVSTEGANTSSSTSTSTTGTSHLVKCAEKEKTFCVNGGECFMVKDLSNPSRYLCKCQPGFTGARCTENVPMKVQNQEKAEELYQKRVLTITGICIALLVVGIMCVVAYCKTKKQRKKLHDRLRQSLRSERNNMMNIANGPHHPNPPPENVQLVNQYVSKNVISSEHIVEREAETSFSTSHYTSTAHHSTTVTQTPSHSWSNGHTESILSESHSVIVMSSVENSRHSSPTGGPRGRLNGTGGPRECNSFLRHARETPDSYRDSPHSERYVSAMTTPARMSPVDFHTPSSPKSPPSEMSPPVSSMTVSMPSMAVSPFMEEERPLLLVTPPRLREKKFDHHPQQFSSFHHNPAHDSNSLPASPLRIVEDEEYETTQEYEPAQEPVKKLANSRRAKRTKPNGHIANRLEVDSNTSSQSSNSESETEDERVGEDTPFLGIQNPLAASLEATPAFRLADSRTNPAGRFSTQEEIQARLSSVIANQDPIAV
Chain of Torsin-1A-interacting protein 2 (Homo sapiens) (Q8NFQ8 whole entry, looked up): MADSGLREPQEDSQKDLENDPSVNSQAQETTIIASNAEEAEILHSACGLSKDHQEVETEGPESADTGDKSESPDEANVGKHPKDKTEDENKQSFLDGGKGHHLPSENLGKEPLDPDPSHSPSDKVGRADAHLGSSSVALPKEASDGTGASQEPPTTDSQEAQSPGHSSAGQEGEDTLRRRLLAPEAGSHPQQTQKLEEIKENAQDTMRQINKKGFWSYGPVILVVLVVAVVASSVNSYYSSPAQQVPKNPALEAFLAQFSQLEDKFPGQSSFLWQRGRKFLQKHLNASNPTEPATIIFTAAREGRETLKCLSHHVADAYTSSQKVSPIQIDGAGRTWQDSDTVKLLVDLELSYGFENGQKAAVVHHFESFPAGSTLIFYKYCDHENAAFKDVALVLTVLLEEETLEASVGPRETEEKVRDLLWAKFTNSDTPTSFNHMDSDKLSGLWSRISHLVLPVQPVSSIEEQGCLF

Take `COCCOC(=O)N1C(=O)[C@@]2(c3cc(C#CC4=CCCCC4)ccc31)[C@H](C(=O)N1CCc3cc(OC)c(OC)cc3C1)[C@H]1C(=O)O[C@H](c3ccccc3)[C@H](c3ccccc3)N1[C@@H]2c1ccccc1OCCO`: the composite z-score was 0.243 in [1]; 0.0781 in test [2]; -0.0867 in test [3]; -0.205 in [4]; 0.138 in [5]; -0.442 in test [6]. For the same compound, the composite z-score in test [7] is 1.06; in test [9], 0.186; in [10] it was -0.0645; in test [11], 1.01; in test [15] it was 1.97; in test [17] it was 0.0906. Besides, the composite z-score was determined as 1.16 in test [18], 1.09 in [19] and 0.0238 in test [20]. The z-score was 0.801 (inactive) in test [8]; 1.51 (inactive) in test [12]; 1.35 (inactive) in test [13]; 2.78 (inactive) in test [14]; 0.982 (inactive) in test [16].
As to `Cc1cc(C)cc(N2C(=O)CS(=O)(=O)C2c2cccc([N+](=O)[O-])c2)c1` (stereo not given), the composite z-score in test [1] turned out to be 0.228; in [2] it was 0.661; in test [3], 0.245; in [4] it was 0.366; in test [5] it was 1.17; in test [6] it was 1.63. The composite z-score was found to be 1.04 in test [7]; 1.18 in [9]; 1.53 in [10]; 1.13 in test [11]; 2.13 in [15]; 0.788 in test [17]. In addition, the composite z-score is 0.0104 in [18], 0.726 in test [19] and 0.477 in [20]. The z-score is -1.47 (inactive) in test [8]; -0.703 (inactive) in test [12]; -1.22 (inactive) in test [13]; -0.522 (inactive) in test [14]; -0.268 (inactive) in test [16].
`COC(=O)C[C@@H]1C[C@H](C)[C@]2(O1)C(=O)N(Cc1ccccc1)c1ccc(NC(C)=O)cc12`: the composite z-score was -0.589 in [1]; 0.108 in [2]; -0.144 in test [3]; 0.315 in test [4]; 0.381 in test [5]; -0.12 in test [6]. Moreover, the composite z-score in test [7] was 0.443; in [9], -0.0507; in test [10] it was 0.0012; in test [11], -0.509; in [15], 0.053; in test [17], -0.166. In addition, the composite z-score in test [18] was 0.571; in test [19], 0.107; in [20] it was -0.111. Further, the z-score is 0.74 (inactive) in test [8]; 0.498 (inactive) in test [12]; -1.1 (inactive) in [13]; 0.134 (inactive) in test [14]; 0.827 (inactive) in [16].
Regarding `C[N+](C)(C)CCCCCCNC(=O)[C@H]1C[C@H]2C(=O)N3CCC[C@H]3C(=O)N2[C@H]1c1ccc(O)cc1`, the composite z-score in test [1] is 0.159; in test [2], 1.01; in [3], -0.116; in test [4] it was -0.0314; in test [5] it was -0.967; in test [6], 1.96. The composite z-score is 1.37 in test [7]; -0.106 in [9]; -0.0618 in test [10]; 1.54 in [11]; 2.96 in test [15]; 0.0087 in test [17]. Further, the composite z-score in test [18] is 0.785; in test [19] it was 0.6; in test [20], -0.36. Further, the z-score was 3.58 (inactive) in test [8]; -0.842 (inactive) in [12]; -0.153 (inactive) in test [13]; -0.185 (inactive) in test [14]; 0.89 (inactive) in test [16].
As to `O=c1cccc(CCc2ccccc2)o1`, the composite z-score in test [1] was -0.587; in test [2], -0.322; in test [3], -0.0909; in test [4] it was 0.0466; in test [5], -0.321; in test [6] it was 0.93. For the same compound, the composite z-score was 1.16 in test [7]; -0.104 in test [9]; 0.0251 in [10]; 1.08 in test [11]; 1.8 in test [15]; -0.117 in test [17]. Besides, the composite z-score is 0.491 in test [18], 0.621 in [19] and -0.171 in test [20]. Moreover, the z-score in test [8] was 1.17 (inactive); in test [12], -0.951 (inactive); in test [13] it was -2.06 (inactive); in [14], 0.102 (inactive); in [16] it was -0.97 (inactive).
